Measurements published in PubChem BioAssay.
Values joined by “and” are separate entries in the source; they are usually repeats but may differ in a detail not shown here. Equal values may be shown once. Records with an inconclusive call do not appear. Active and inactive are the calls of the source.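 Rule for the calls, unless noted: active = normalized viability below 100% at a tested concentration; inactive = the rest.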

What was measured:
[1] = growth inhibition of DIPG glioma cells, dose response, cell-based, SU-DIPG-XVII, MIPE5.0, CellTiter-Glo, qHTS (AID 1347060; cut-off not given, nearly all actives have AC50 up to about 26 µM;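 note: cells exposed to compound for 48 hours before viability readout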); details: SU-DIPG-XVII viability, CellTiter-Glo ATP luminescence
[2] = growth inhibition of DIPG glioma cells, dose response, cell-based, JHH-DIPG-1, MIPE4.0, CellTiter-Glo, qHTS (AID 1347062; cut-off not given, nearly all actives have AC50 up to about 27 µM;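 for AC50: cells exposed to compound for two days before readout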); details: JHH-DIPG-1 viability, CellTiter-Glo ATP luminescence
[3] = growth inhibition of DIPG glioma cells, dose response, cell-based, SU-DIPG-XIII, MIPE5.0, CellTiter-Glo, qHTS (AID 1347064; cut-off not given, nearly all actives have AC50 up to about 23 µM;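 note: cells exposed to compound for 48 hours before the viability read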); details: SU-DIPG-XIII viability, CellTiter-Glo ATP luminescence
[4] = JHH-DIPG-1 glioma cell viability, MIPE5.0 library, CellTiter-Glo luminescence, qHTS (AID 1347067; cut-off not given, nearly all actives have AC50 up to about 26 µM;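 note: cells exposed to compound for 48 hours before readout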); details: JHH-DIPG-1 glioma viability, CellTiter-Glo ATP luminescence
[5] = SU-DIPG-XXV glioma cell viability, MIPE5.0 library, qHTS (AID 1347068; cut-off not given, nearly all actives have IC50 up to about 30 µM;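 note: cells exposed to compound for 48 hours before viability readout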)
[6] = sensitizers of A549 cells to miR-34 induction, primary screen, imaging, A549 dox-inducible miR-34, nuclei and caspase counts (AID 1347080;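 active = compounds whose cell count with miR-34 switched on is under 0.7 times the count with it off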); details: A549 miR-34 inducible, Hoechst nuclei count, 48 h
[7] = modifiers of HSF1 nuclear foci, imaging, Selleck Cancer Library (AID 1347162; in the data active = plate-normalised HSF1 focus index below about 0.46); details: human cells, at 10 µM; SSMD: measured here: HSF1 foci SSMD mean; cell count: measured here: cell number; plate-normalised HSF1 focus index: stronger effect = lower value
[8] = survival rescue of mitochondrial mutant cells in low glucose, primary screen, MELAS cybrids, Rieske KO mouse fibroblasts, CellTiter-Glo (AID 1508586;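 active = mean z-score across replicates of 1.96 or higher in either the MELAS or the Rieske mutant cell line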;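 note: z relative to plate mean and SD of compound and empty wells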)
[9] = ovarian cancer cell viability with rucaparib, profiling panel, oncology-focused library, rucaparib conditional (AID 1508598); details: patient-derived ovarian cancer cells, CellTiter-Glo viability, 144 h, stronger effect = lower value
[10] = viability loss in pontine glioma line – cell-based, SU-DIPG-XXV, MIPE5.0, CellTiter-Glo, qHTS, dose response (AID 1347065; cut-off not given, nearly all actives have AC50 up to about 26 µM;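 note: cells exposed to compound for 48 hours before ATP readout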); details: CellTiter-Glo ATP luminescence
[11] = stronger effect = lower value, cell number ratio, induced over uninduced
[12] = measured here: relative caspase fold change +Dox/-Dox
[13] = measured here: total cells with miR-34 induction, stronger effect = lower value
[14] = measured here: total cells without miR-34 induction
[15] = MELAS cybrid survival, CellTiter-Glo 48 h, stronger effect = higher value
[16] = Rieske KO mouse fibroblast survival, CellTiter-Glo 72 h
[17] = at 0.000305 µM, OCI-C5x cells, with rucaparib 10 µM, 100% = cells with rucaparib alone
[18] = at 0.000305 µM, OCI-C5x cells, without rucaparib
[19] = at 0.000305 µM, OCI-P5x cells, with rucaparib 20 µM, 100% = cells with rucaparib alone
[20] = at 0.000305 µM, OCI-P5x cells, without rucaparib
[21] = at 0.00122 µM, OCI-C5x cells, with rucaparib 10 µM, 100% = cells with rucaparib alone
[22] = at 0.00122 µM, OCI-C5x cells, without rucaparib
[23] = at 0.00122 µM, OCI-P5x cells, with rucaparib 20 µM, 100% = cells with rucaparib alone
[24] = at 0.00122 µM, OCI-P5x cells, without rucaparib
[25] = at 0.00488 µM, OCI-C5x cells, with rucaparib 10 µM, 100% = cells with rucaparib alone
[26] = at 0.00488 µM, OCI-C5x cells, without rucaparib
[27] = at 0.00488 µM, OCI-P5x cells, with rucaparib 20 µM, 100% = cells with rucaparib alone
[28] = at 0.00488 µM, OCI-P5x cells, without rucaparib
[29] = at 0.0195 µM, OCI-C5x cells, with rucaparib 10 µM, 100% = cells with rucaparib alone
[30] = at 0.0195 µM, OCI-C5x cells, without rucaparib
[31] = at 0.0195 µM, OCI-P5x cells, with rucaparib 20 µM, 100% = cells with rucaparib alone
[32] = at 0.0195 µM, OCI-P5x cells, without rucaparib
[33] = at 0.0781 µM, OCI-C5x cells, with rucaparib 10 µM, 100% = cells with rucaparib alone
[34] = at 0.0781 µM, OCI-C5x cells, without rucaparib
[35] = at 0.0781 µM, OCI-P5x cells, with rucaparib 20 µM, 100% = cells with rucaparib alone
[36] = at 0.0781 µM, OCI-P5x cells, without rucaparib
[37] = at 0.313 µM, OCI-C5x cells, with rucaparib 10 µM, 100% = cells with rucaparib alone
[38] = at 0.313 µM, OCI-C5x cells, without rucaparib
[39] = at 0.313 µM, OCI-P5x cells, with rucaparib 20 µM, 100% = cells with rucaparib alone
[40] = at 0.313 µM, OCI-P5x cells, without rucaparib
[41] = at 1.25 µM, OCI-C5x cells, with rucaparib 10 µM, 100% = cells with rucaparib alone
[42] = at 1.25 µM, OCI-C5x cells, without rucaparib
[43] = at 1.25 µM, OCI-P5x cells, with rucaparib 20 µM, 100% = cells with rucaparib alone
[44] = at 1.25 µM, OCI-P5x cells, without rucaparib
[45] = at 5 µM, OCI-C5x cells, with rucaparib 10 µM, 100% = cells with rucaparib alone
[46] = at 5 µM, OCI-C5x cells, without rucaparib
[47] = at 5 µM, OCI-P5x cells, with rucaparib 20 µM, 100% = cells with rucaparib alone
[48] = at 5 µM, OCI-P5x cells, without rucaparib

COc1ccc(S(=O)(=O)Nc2cccnc2Nc2ccc(O)cc2)cc1
-0.295: z-score [8, 16]
7150: cell count [7]
inactive: fold change [6, 11] 1.24 | plate-normalised HSF1 focus index [7] 1.07 | z-score [8, 15] 0.679 | viability [9, 17] 111% | viability [9, 18] 122% | viability [9, 19] 117% | viability [9, 20] 128% | viability [9, 21] 119% | viability [9, 22] 133% | viability [9, 23] 118% | viability [9, 24] 119% | viability [9, 25] 119% | viability [9, 26] 133% | viability [9, 27] 112% | viability [9, 28] 121% | viability [9, 29] 113% | viability [9, 30] 128% | viability [9, 31] 108% | viability [9, 32] 122% | viability [9, 33] 110% | viability [9, 34] 134% | viability [9, 35] 111% | viability [9, 36] 111%
0.79: fold change [6, 12]
1.94: SSMD [7]
1190: cell count [6, 13]
962: cell count [6, 14]
active: AC50 [1] 263 nM | AC50 [2] 166 nM | AC50 [3] 468 nM | AC50 [4] 468 nM | IC50 [5] 10.5 µM | viability [9, 37] 58.8% | viability [9, 38] 76.1% | viability [9, 39] 94.4% | viability [9, 40] 28.4% | viability [9, 41] 50% | viability [9, 42] 49.6% | viability [9, 43] 72.9% | viability [9, 44] 23% | viability [9, 45] 43.3% | viability [9, 46] 62% | viability [9, 47] 70.9% | viability [9, 48] 17.9%

COc1cc(Nc2ncc3c(n2)-c2ccc(Cl)cc2C(c2c(F)cccc2OC)=NC3)ccc1C(=O)O
active: AC50 [1] 148 nM | AC50 [3] 8330 nM | AC50 [10] 93.4 nM | AC50 [4] 8330 nM | IC50 [5] 3.72 µM | viability [9, 17] 94.6% | viability [9, 26] 98.7% | viability [9, 29] 94.4% | viability [9, 32] 99.3% | viability [9, 33] 75.5% | viability [9, 34] 70.5% | viability [9, 35] 91.7% | viability [9, 36] 70.7% | viability [9, 37] 74.5% | viability [9, 38] 82.5% | viability [9, 39] 87.4% | viability [9, 40] 63.8% | viability [9, 41] 76.8% | viability [9, 42] 77% | viability [9, 43] 82.8% | viability [9, 44] 56.7% | viability [9, 45] 42.9% | viability [9, 46] 34.9% | viability [9, 47] 78.6% | viability [9, 48] 39%
inactive: outcome [2] | fold change [6, 11] 1.23 | plate-normalised HSF1 focus index [7] 1.13 | z-score [8, 15] -0.56 | viability [9, 18] 108% | viability [9, 19] 113% | viability [9, 20] 109% | viability [9, 21] 112% | viability [9, 22] 101% | viability [9, 23] 110% | viability [9, 24] 106% | viability [9, 25] 107% | viability [9, 27] 110% | viability [9, 28] 106% | viability [9, 30] 103% | viability [9, 31] 106%
6720: cell count [7]
1510: cell count [6, 14]
1850: cell count [6, 13]
0.925: z-score [8, 16]
1.04: fold change [6, 12]
2.08: SSMD [7]

COc1cccc2c1C(=O)c1c(O)c3c(c(O)c1C2=O)C[C@@](O)(C(=O)CO)C[C@@H]3O[C@H]1C[C@H](N)[C@H](OC2CCCCO2)[C@H](C)O1 (some centres undefined)
active: AC50 [1] 417 nM and 332 nM | AC50 [2] 16600 nM | AC50 [3] 2.95 µM and 833 nM | AC50 [10] 4.68 µM and 1.66 µM | AC50 [4] 2.95 µM and 2.35 µM | IC50 [5] 6.61 µM and 9.34 µM
